Test results from PubChem BioAssay (Tox21).
“And” between values parts separate entries of the source, which are not always exact repeats. Equal entries are not always repeated. Inconclusive results are not listed. The source made the active and inactive calls. Unless noted, calls follow the shape of the dose curve; as a rule, active = well fitted curve in the direction sought with a large enough effect in the repeat runs; inconclusive = weak or mixed curves; inactive = no such curve, though single readings can be large; an effect the other way counts as inactive or inconclusive.

How the values were obtained:
[1] = qHTS assay to identify small molecule antagonists of the retinoid acid receptor (RAR) signaling pathway - cell viability counter screen (AID 1159551); also: nearly all actives have a fitted effect of over 35% in size
Outline: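 Viability of C3RL4 cells is quantified from ATP by luminescence after 6 h treatment at 37 C with compounds and 1 uM retinol.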

[2] = qHTS assay to identify small molecule agonists of the retinoic acid receptor (RAR) signaling pathway (AID 1159553)
Outline: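 Compounds dissolved in DMSO were pinned onto C3RL4 cells seeded the previous day, and plates were held 6 hr at 37 C. RARE-driven luciferase output was then read by luminescence.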

[3] = qHTS assay to identify small molecule antagonists of the estrogen related receptor (ERR) signaling pathway from Tox21 library - cell viability counter screen (AID 1224834); also: nearly all actives have a fitted effect of over 30% in size
Outline: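 In this quantitative HTS format, ERR cells receive compounds in DMSO and are incubated for 17.5 h at 37 C. Live-cell protease activity is then detected with CellTiter-Fluor.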

[4] = target: Luciferin 4-monooxygenase (Photinus pyralis) (UniProt P08659); test: qHTS assay to identify small molecule inhibitors of firefly luciferase (AID 1224835); also: nearly all actives have a fitted effect of over 25% in size
Luciferin 4-monooxygenase (Photinus pyralis), sequence (P08659 whole entry, looked up): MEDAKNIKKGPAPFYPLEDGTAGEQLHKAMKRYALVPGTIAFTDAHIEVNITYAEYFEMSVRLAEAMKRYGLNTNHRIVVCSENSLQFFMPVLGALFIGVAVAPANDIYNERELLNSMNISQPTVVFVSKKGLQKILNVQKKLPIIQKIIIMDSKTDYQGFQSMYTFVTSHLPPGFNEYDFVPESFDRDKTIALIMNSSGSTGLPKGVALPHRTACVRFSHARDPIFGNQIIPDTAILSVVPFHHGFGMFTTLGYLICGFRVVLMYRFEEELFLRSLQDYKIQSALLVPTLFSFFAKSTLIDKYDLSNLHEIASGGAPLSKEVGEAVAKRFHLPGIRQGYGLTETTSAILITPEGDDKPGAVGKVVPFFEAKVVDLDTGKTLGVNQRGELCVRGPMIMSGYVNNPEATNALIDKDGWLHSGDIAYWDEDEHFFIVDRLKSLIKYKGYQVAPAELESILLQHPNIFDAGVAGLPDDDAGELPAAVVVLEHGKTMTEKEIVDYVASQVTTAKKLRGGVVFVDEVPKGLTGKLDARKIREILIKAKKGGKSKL
Outline: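 Inhibition of purified Photinus luciferase is measured by luminescence. Substrate levels (D-luciferin, ATP) sit at their KM values. Each compound is tested in a concentration series.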

[5] = qHTS assay to identify small molecule agonists of the constitutive androstane receptor (CAR) signaling pathway - cell viability counter screen (AID 1224836); also: nearly all actives have a fitted effect of over 45% in size
Outline: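 Counter screen multiplexed with the CAR reporter readout: HepG2 cells co-transfected with hCAR and the CYP2B6-2.2kb construct receive a 15-concentration compound series and 0.75 uM PK11195 (final), then CellTiter-Fluor fluorescence is read after 23 h.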

[6] = qHTS assay to identify small molecule antagonists of the constitutive androstane receptor (CAR) signaling pathway - cell viability counter screen (AID 1224837); also: nearly all actives have a fitted effect of over 45% in size
Outline: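 In quantitative HTS format, compounds at 15 concentrations were applied to HepG2 cells double-transfected with hCAR and CYP2B6-2.2kb under 50 nM CITCO stimulation; live-cell protease activity was read after 23 hr via CellTiter-Fluor.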

[7] = target: Nuclear receptor subfamily 1 group I member 3 (Homo sapiens) (UniProt Q14994); test: qHTS assay to identify small molecule antagonists of the constitutive androstane receptor (CAR) signaling pathway (AID 1224838); also: nearly all actives have a fitted effect of over 40% in size
Nuclear receptor subfamily 1 group I member 3 (Homo sapiens), sequence (Q14994 whole entry, looked up): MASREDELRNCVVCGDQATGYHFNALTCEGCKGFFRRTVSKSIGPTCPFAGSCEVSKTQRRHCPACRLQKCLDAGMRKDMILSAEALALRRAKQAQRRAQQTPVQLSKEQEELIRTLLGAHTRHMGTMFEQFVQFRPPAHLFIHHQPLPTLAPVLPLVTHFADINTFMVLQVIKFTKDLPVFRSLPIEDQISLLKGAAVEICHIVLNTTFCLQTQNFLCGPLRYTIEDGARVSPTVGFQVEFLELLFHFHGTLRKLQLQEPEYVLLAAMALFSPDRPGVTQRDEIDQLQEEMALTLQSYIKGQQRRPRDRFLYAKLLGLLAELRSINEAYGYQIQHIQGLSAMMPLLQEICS
Outline: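 CITCO-stimulated (50 nM final) HepG2 cells stably transfected with hCAR and CYP2B6-2.2kb luciferase were exposed to compounds at 15 concentrations for 24 h at 37 C/5% CO2. A luciferase reagent was added and luminescence recorded after 30 min.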

[8] = target: Nuclear receptor subfamily 1 group I member 3 (Homo sapiens) (UniProt Q14994); test: qHTS assay to identify small molecule agonists of the constitutive androstane receptor (CAR) signaling pathway (AID 1224839); also: nearly all actives have a fitted effect of over 15% in size; as to activation: series mostly up to about 92 µM
Outline: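 A 15-concentration quantitative screen uses HepG2 cells co-transfected stably with human CAR and CYP2B6-2.2kb reporter. Treatment lasts 24 h with 0.75 uM PK11195 final present; ONE-Glo luminescence is the signal.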

[9] = qHTS assay to identify small molecule antagonists of the estrogen related receptor signaling pathway with the pleiotropic PPARgamma coactivator (PGC) from Tox21 10K library (AID 1224841; call rule not given here; also: actives are mostly falling curves and most rising ones were filed inactive; nearly all actives have a fitted effect of over 50% in size)
Outline: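 In the PGC/ERR line, DMSO solutions of test chemicals are pin-delivered to 2,000 cells/well six hours after dispensing. Following eighteen hours' incubation, One-Glo reagent is added and luminescence recorded.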

[10] = qHTS assay to identify small molecule agonists of the estrogen related receptor signaling pathway with the pleiotropic PPARgamma coactivator (PGC) from Tox21 10K library (AID 1224842); also: nearly all actives have a fitted effect of over 15% in size
Outline: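 Luminescence from One-Glo (30 min, room temperature) measured after PGC/ERR cells had 18 h at 37 C with pinned compound (23 nL in DMSO). Cells had been seeded at 2,000 per well and pre-incubated 6 h.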

[11] = target: Thyrotropin receptor (Homo sapiens) (UniProt P16473); test: qHTS assay to identify small molecule agonists of the thyroid stimulating hormone receptor (TSHR) signaling pathway (AID 1224843; calls by dose curve; also: nearly all actives have a fitted effect of over 45% in size)
Thyrotropin receptor (Homo sapiens), sequence (P16473 whole entry, looked up): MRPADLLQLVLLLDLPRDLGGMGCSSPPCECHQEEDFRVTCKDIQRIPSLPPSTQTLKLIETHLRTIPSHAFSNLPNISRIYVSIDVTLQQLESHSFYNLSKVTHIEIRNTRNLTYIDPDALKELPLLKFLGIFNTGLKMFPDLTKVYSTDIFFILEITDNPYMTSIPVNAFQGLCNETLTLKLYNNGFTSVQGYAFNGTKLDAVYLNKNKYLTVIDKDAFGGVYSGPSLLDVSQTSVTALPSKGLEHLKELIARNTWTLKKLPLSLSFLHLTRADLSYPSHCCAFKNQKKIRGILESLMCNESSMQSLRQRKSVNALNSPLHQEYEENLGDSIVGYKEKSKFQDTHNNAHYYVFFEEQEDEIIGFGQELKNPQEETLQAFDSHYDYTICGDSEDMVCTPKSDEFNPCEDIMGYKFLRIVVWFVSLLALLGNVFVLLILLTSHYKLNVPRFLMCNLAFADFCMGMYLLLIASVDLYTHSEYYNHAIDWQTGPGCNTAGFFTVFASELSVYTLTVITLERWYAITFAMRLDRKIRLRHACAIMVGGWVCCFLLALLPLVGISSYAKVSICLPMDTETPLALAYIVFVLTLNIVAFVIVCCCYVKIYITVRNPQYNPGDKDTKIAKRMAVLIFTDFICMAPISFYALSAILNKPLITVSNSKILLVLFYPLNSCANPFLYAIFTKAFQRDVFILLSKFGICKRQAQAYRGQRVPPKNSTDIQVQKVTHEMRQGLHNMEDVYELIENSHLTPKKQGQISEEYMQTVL
Outline: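 Agonist activity read as cAMP rise via d2/cryptate HTRF competition, 1 h room-temperature detection, in HEK293 cells expressing TSHR. Fifteen-point titrations, each run in triplicate, with a 30 min room-temperature incubation beforehand.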

[12] = qHTS assay to identify small molecule antagonists of the estrogen related receptor signaling pathway with the pleiotropic PPARgamma coactivator (PGC) from Tox21 10K library - cell viability counter screen (AID 1224840; active = well fitted cell-killing curve with a large enough effect in the repeat runs, not every such curve was filed as active; also: nearly all actives have a fitted effect of over 40% in size)
Outline: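 Viability counter screen, PGC/ERR cells: 17.5 h compound exposure at 37 C, CellTiter-Fluor fluorescence endpoint.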
% is scaled to controls: 0 for no effect and ±100 for the full control effect; potency is read from the fitted curve at half-maximal effect.

CCCC(C)c1ccccc1O (centres undefined)
inactive: Potency [1] | Potency [2] | Potency [3] | Potency [4] | Potency [5] | Potency [6] | Potency [7] | Potency [8]

CC(C)=CCOc1ccc(/C=C/C(=O)c2ccc(OCC=C(C)C)cc2OCC(=O)O)cc1
inactive: Potency [1] | Potency [2] | Potency [3] | Potency [4] | Potency [5] | Potency [6] | Potency [7] | Potency [8] | Potency [10] | Potency [11]
active: Potency [9] 21.1 µM

O=C(Nc1cccc(Cl)c1)OCC#CCCl
active: Potency [3] 54.5 µM | Potency [4] 44.8 µM | Potency [5] 54.5 µM | Potency [6] 38.6 µM | Potency [12] 48.6 µM | Potency [9] 21.7 µM
inactive: Potency [1] | Potency [10]

Cc1ccc(-n2nc(C(C)(C)C)cc2NC(=O)Nc2ccc(OCCN3CCOCC3)c3ccccc23)cc1
inactive: Potency [1] | Potency [4] | Potency [5] | Potency [6] | Potency [7] | Potency [12] | Potency [10]

CCN1/C(=C/C=C/c2sc3ccccc3[n+]2CC)Sc2ccccc21
inactive: activation [8] -9.24% [at 19 µM] | activation [10] -14.5% [at 19 µM] | activation [11] 1.82% [at 19 µM]
active: Potency [1] 14.6 µM | Potency [3] 5.8 µM | Potency [4] 9.52 µM | Potency [5] 13 µM | Potency [6] 11.6 µM | Potency [7] 14.6 µM

Cc1cccc(N(C)C(=S)Oc2ccc3c(c2)C2CCC3C2)c1 (centres undefined)
inactive: Potency [1] | Potency [3] | Potency [4] | Potency [5] | Potency [6] | Potency [7] | Potency [12] | Potency [9] | Potency [10] | Potency [11]
active: Potency [8] 21.1 µM

Cc1c(C)c2c(c(C)c1OC(=O)CCC(=O)O)CC[C@@](C)(CCC[C@H](C)CCC[C@H](C)CCCC(C)C)O2
inactive: Potency [1] | Potency [2] | Potency [3] | Potency [4] | Potency [5] | Potency [6] | Potency [7] | Potency [8] | Potency [12] | Potency [9] | Potency [10] | Potency [11]

CC(C)n1nc(-c2cc3cc(O)ccc3[nH]2)c2c(N)ncnc21
inactive: Potency [4] | Potency [8] | Potency [10]
active: Potency [3] 1.33 µM | Potency [7] 15 µM | Potency [9] 0.211 µM

CCCCN(CCCC)c1ccc(C(=O)c2ccccc2C(=O)O)c(O)c1
inactive: Potency [1] | Potency [4] | Potency [5] | Potency [6] | Potency [12] | Potency [9] | Potency [11]

COc1cccc2c1C(=O)c1c(O)c3c(c(O)c1C2=O)C[C@@](O)(C(=O)CO)C[C@@H]3O[C@H]1C[C@H](N)[C@H](O[C@@H]2CCCCO2)[C@H](C)O1
active: Potency [3] 9.44 µM | Potency [5] 7.5 µM | Potency [6] 8.41 µM | Potency [7] 0.944 µM | Potency [10] 0.422 µM
inactive: Potency [1] | Potency [2] | Potency [8] | Potency [9] | Potency [11]

CNCc1cc(F)ccc1Oc1ccc(Cl)c(Cl)c1
inactive: Potency [1] | Potency [4] | Potency [10]
active: Potency [6] 61.1 µM | Potency [11] 54.5 µM

CCC1OCC(COc2ccc(Oc3ccccc3)cc2)O1 (centres undefined)
inactive: Potency [1] | Potency [5] | Potency [6] | Potency [7] | Potency [9]
active: Potency [2] 3.44 µM | Potency [4] 17.8 µM | Potency [8] 21.7 µM

Cc1ccc(O)c(C(C)(C)C)c1
inactive: Potency [1] | Potency [3] | Potency [4] | Potency [5] | Potency [6] | Potency [7] | Potency [8] | Potency [12] | Potency [11]

Nc1c2ccccc2nc2ccccc12
active: Potency [7] 956 nM and 1.68 µM
inactive: Potency [4] | Potency [5] | Potency [6] | Potency [8] | Potency [12] | Potency [10] | Potency [11]
